Compound activity (PubChem BioAssay)
Only some compounds are listed: those with a hit (about 0.32% of all), similar ones and a draw of the others.
BioA inh = inhibitors of Mycobacterium tuberculosis BioA enzyme | purified M. tuberculosis BioA enzyme, plate reader | 0.096% of 360,000 active | inhibition, % at 9.99 µM | AID 602481; in the data active means inhibition above about 40%
Yp Topo-I inh = inhibitors of Yersinia pestis topoisomerase I | AID 504884 | Y. pestis Topo-I cleavage product accumulation, plate reader | 0.064% of 360,000 active | activity, % at 10 µM; in the data active means activity above about 50%, passing the limit was not always enough
TcdB GH inh = inhibitors of Clostridioides difficile toxin B glycohydrolase | P18177 | TcdB glycohydrolase enzymatic assay, plate reader | inhibition, % at 9.99 µM | 0.24% of 350,000 active | AID 652162; in the data active means inhibition above about 10%
Hits are given with their value; 0 = inactive; - = no result given.

SMILES	BioA inh	Yp Topo-I inh	TcdB GH inh
O=C(COC(=O)c1ccc(F)cc1F)c1ccc[nH]1	0	0	10
O=C(CSc1nc2ccccc2c(=O)n1-c1ccccc1)N1CCC1	-	0	0
CCOC(=O)c1ccc(NCCOC)c([N+](=O)[O-])c1	0	0	0
CCCCc1[nH]c(=O)c(C#N)c2c1CCCC2	-	0	-
O=C(NN=Cc1cc(Br)c(O)c(Br)c1)c1ccccc1NS(=O)(=O)c1cccs1	0	0	14
CNC[C@@H]1Oc2cc(-c3cccc(C(=O)N(C)C)c3)ccc2S(=O)(=O)N([C@H](C)CO)C[C@H]1C	0	-	0
Cc1ccc(S(=O)(=O)N2CC(CBr)=CCC2c2ccccc2)cc1 (stereo not drawn)	-	-	16
Cc1ccc(S(=O)(=O)N2CCCCC2C(=O)O)cc1 (stereo not drawn)	-	0	0
CCCNC(=O)N[C@@H]1C=C[C@@H](CC(=O)NC2CCC2)O[C@H]1CO	0	-	0
CN(C(=O)COC(=O)CNC(=O)c1ccccc1Cl)c1ccccc1	-	0	15
O=C(C[C@H]1CC[C@H]2[C@@H](COC[C@@H](O)CN2S(=O)(=O)c2ccc(F)cc2)O1)NCc1ccc(Cl)c(Cl)c1	0	-	0
C[C@@H]1CN([C@H](C)CO)S(=O)(=O)c2ccc(-c3ccncc3)cc2O[C@H]1CN(C)Cc1ccccc1	0	-	0
O=C(Nc1ccccc1F)NC1CCN(Cc2nnnn2Cc2ccc(F)cc2)CC1	0	0	-
CO[C@H]1CC[C@@H]2CCN(C)C(=O)[C@H](C)[C@@H](OC)CN(C)C(=O)c3cc(C#N)ccc3OC[C@@H]1O2	0	-	0
CCCCNS(=O)(=O)c1ccc(OCC(=O)OC)cc1	-	0	10
COc1ccc(NC(=O)N(C)C[C@H]2Oc3c(NC(=O)c4cnccn4)cccc3C(=O)N([C@H](C)CO)C[C@@H]2C)cc1	0	-	0
COc1ccc(C(NC(=O)c2cc(OC)ccc2OC)c2ccccc2)cc1 (stereo not drawn)	0	50	0
COc1cc(Cn2nnc3ccccc32)ccc1O	0	0	18
COc1cccc(NC(=O)N2C[C@H](O)COC[C@@H]3O[C@H](CC(=O)N(C)C)CC[C@H]32)c1	0	-	0
CC(C)COC(=O)c1ccccc1C(=O)OCC(C)C	0	0	0
Cc1cc2c(c(=O)n1Cc1cccnc1)C(Cc1ccccc1)C(C#N)=C(N)O2 (stereo not drawn)	-	0	-
COc1ccc(Cc2c(N)nc(N)nc2N)cc1	0	0	-
CO[C@@H]1CN(C)C(=O)c2ccc(NC(=O)C3CCCC3)cc2OC[C@@H](C)N(CC2CC2)C[C@H]1C	0	-	0
O=C(/C=C/c1ccc(F)cc1)OCC(=O)c1ccc[nH]1	0	0	0
COc1ccc(NC(=O)N(C)C[C@@H]2Oc3ccc(NS(=O)(=O)c4ccc(F)cc4)cc3CC(=O)N([C@H](C)CO)C[C@H]2C)cc1	-	-	0
SMILES	BioA inh	Yp Topo-I inh	TcdB GH inh
C[C@H]1CN([C@@H](C)CO)S(=O)(=O)c2ccc(-c3ccncc3)cc2O[C@H]1CN(C)Cc1ccc(Oc2ccccc2)cc1	0	-	12
C[C@@H]1CN([C@@H](C)CO)C(=O)c2cc(-c3ccccc3F)cnc2O[C@@H]1CN(C)C(=O)CN(C)C	0	-	0
O=C(C[C@H]1CC[C@H]2[C@@H](COC[C@@H](O)CN2C(=O)Nc2ccccc2)O1)NCCc1ccncc1	0	-	0
O=C(Nc1ccc2c(c1)OCCO2)c1cc2ccccc2o1	0	0	10
CO[C@@H]1CN(C)C(=O)c2ccc(NC(=O)C3CCOCC3)cc2OC[C@@H](C)N(Cc2cccnc2)C[C@@H]1C	-	-	0
O=C(COc1ncnc2ccccc12)NCCc1ccc(F)cc1	-	0	13
O=C(c1cccc(F)c1)N1CC[C@H]2[C@H](CO)Nc3ccc(-c4ccccc4)cc3[C@H]21	-	-	0
CCOc1ccc(NC(=O)c2ccc(CC)s2)c([N+](=O)[O-])c1	0	0	10
CCCNC(=O)N(C)C[C@H]1Oc2ncc(C#CC3CC3)cc2C(=O)N([C@@H](C)CO)C[C@@H]1C	0	-	0
O=C(O)c1cccc(NC(=O)c2cccc(S(=O)(=O)Nc3cccc([N+](=O)[O-])c3)c2)c1	0	0	0
COC(=O)[C@@]12CCCCN1[C@H](c1ccc(-c3ccccc3)c(OC)c1)[C@H]1C(=O)N(C)C(=O)[C@H]12	0	0	12
COc1cccc(-c2nc(-c3ccccc3)no2)c1	0	0	-
Cc1ccc(S(=O)(=O)N(C)C[C@@H]2Oc3ccc(NS(=O)(=O)c4ccc(F)cc4)cc3C(=O)N([C@H](C)CO)C[C@H]2C)cc1	0	-	-
Cc1cc2oc(=O)cc(CN(C)Cc3ccccc3)c2cc1C(C)C	-	64	0
COc1ccc(C(NC(C)=O)c2cc(Cl)c3cccnc3c2O)cc1 (stereo not drawn)	0	0	11
O=C(N/N=C/c1cccc([N+](=O)[O-])c1)c1cccc(Br)c1	-	0	0
Cc1ccc2nc(-c3ccc(SCC(=O)O)nc3)[nH]c2c1	0	55	-
CCCC#Cc1ccc([C@H]2[C@H](CO)N3C(=O)CN(C(=O)Nc4cccc(F)c4)C[C@@H]23)cc1	-	-	0
Cc1ccc(C2=NS(=O)(=O)N(C)C(C(=O)NCc3cccs3)=C2)cc1	0	0	19
O=C(C[C@H]1CC[C@H]2[C@@H](COC[C@@H](O)CN2Cc2ccccc2)O1)NCCc1ccccc1	0	-	15
O=C(C[C@@H]1CC[C@H]2[C@@H](COC[C@H](O)CN2C(=O)c2ccccn2)O1)NC1CCC1	0	-	17
Cc1c(OCC(=O)C(C)(C)C)ccc2c(-c3ccccc3)cc(=O)oc12	0	51	0
CCOc1ccc(N2C(=O)CC(N3CCN(c4ccc(C(=O)c5ccncc5)cc4)CC3)C2=O)cc1 (stereo not drawn)	0	82	-
C[C@@H]1CN([C@@H](C)CO)C(=O)Cc2cc(NC(=O)C3CC3)ccc2O[C@H]1CN(C)Cc1ccc(C(=O)O)cc1	0	-	0
Cc1ccc(/C=C/C(=O)N2CCCC(C)C2)cc1 (stereo not drawn)	0	0	0
CCCCC(CC)COC(=O)c1ccccc1C(=O)OCC(CC)CCCC (stereo not drawn)	0	61	0
O=C(C[C@@H]1CC[C@@H]2[C@H](COC[C@@H](O)CN2C(=O)Nc2ccccc2)O1)NCc1ccncn1	0	-	0
O=C(N[C@H]1CC[C@H](CCn2cc(-c3cccnc3)nn2)O[C@H]1CO)c1ccccc1F	0	-	0
CO[C@H]1CN(C)C(=O)c2cc(NC(=O)Nc3c(C)noc3C)ccc2OC[C@@H](C)NC[C@H]1C	0	-	0
